In the library only some 0.45% were active in any assay of this set; here they are far more common.
FMDV Renilla: shows antiviral activity in FMDV Renilla assay; FMDV replicon cells, Renilla luciferase signal; Potency, µM (series often up to 57.5 µM), inactives show at the top dose activity change, negative = inhibition, usual class: inhibitors; 120,000 tested, 0.32% active; AID 1745857; note: nearly all actives have a fitted effect of over 55% in size
FMDV antiviral: FMDV antiviral activity by firefly signal; FMDV antiviral cell assay, firefly luciferase signal; Potency, µM (series often up to 57.5 µM), for inactives: top-dose activity change, negative = inhibition, actives largely listed as inhibitors; 120,000 tested, 0.23% active; AID 1745856; note: nearly all actives have a fitted effect of over 60% in size
* hit, by the source's call; ? = inconclusive; ! = a repeat was not active; [ ] = dose if it differs, or a comment. Calls come from the whole dose curve. % is set by controls: 0 for no effect and ±100 for the full control effect; potency is the fitted concentration of half-maximal effect.

SMILES	FMDV Renilla	FMDV antiviral
CCc1c(C)sc2c1CCN(C(=O)Nc1ccc(F)c(Cl)c1)C2c1ccc(F)cc1 (stereo not drawn)	?	35µM*
COc1ccc(-c2cnnn2-c2ccc(NC(=O)c3ccc(S(=O)(=O)N(C)C)cc3)cc2)cc1	6.3µM*	?
Cc1ccccc1CN1CCC(C(=O)O)CC1	5%	6%
Cc1ccc(NC(=O)N2CCN(c3cc(-c4noc(C)n4)ccc3C)CC2)c(C)c1	-4%	11%
CC(C)N(Cc1ccccc1)C(=O)c1cc2ccc3cccnc3c2[nH]1	8.9µM*	25µM*
CN(Cc1ccc2ccccc2c1)C(=O)CN(C)c1ncnc2nc[nH]c12	?	32µM*
CCOc1ccc(NC(=O)c2cccc(CN3CCCC3=O)c2)cc1	-3%	73%
CCOc1cccc(CNC)c1OCc1ccc(Cl)cc1	0%	-5%
CCOC(=O)Cc1ccc(NC(=O)n2ncc3cc(Cl)ccc32)cc1	7%	7.9µM*
Cc1ccc(/C=C/C(=O)c2cc3ccccc3oc2=O)cc1	82%	34%
CC12CC[C@H]3[C@@H](CCC4(O)CC(O[N+](=O)[O-])CCC34CO[N+](=O)[O-])C1(O)CCC2C1=CC(=O)OC1 (stereo partly drawn)	10µM*	?
CC(=O)Nc1cccc(C(C)NC(=O)Nc2ccccc2SC2CCCC2)c1 (stereo not drawn)	-26%	-10%
CCN1CCN(C(C(=O)O)c2c[nH]c3ccc(NC(=O)CCC(=O)O)cc23)CC1 (stereo not drawn)	0%	3%
O=C(c1ccc(Cl)cc1Cl)C(Br)C(O)C(Cl)(Cl)Cl (stereo not drawn)	?	0%
O=[N+]([O-])c1ccccc1/C=N/Nc1ccc(S(=O)(=O)Nc2ccc(Cl)cc2)cc1[N+](=O)[O-]	181%	-11%
CC(=O)Nc1ccc(S(=O)(=O)N2CCCCCC2c2ccc(C)s2)cc1 (stereo not drawn)	114%	9%
Cc1nc(-c2ccc(C)c(N3CCN(C(=O)Nc4cccc(Cl)c4C)CC3)c2)no1	?	25µM*
N#Cc1ccc(NCCNC(=O)Nc2ccccc2)nc1	-41%	0%
COC(=O)c1ccoc1COC(=O)CCc1ccc(-c2ccccc2)o1	-7%	28%
Cc1cccc(CN2CCCN(c3cccc(C(=O)N4CCN(c5ccccc5)CC4)c3)C2=O)c1	10µM*	?
Cc1cc(NC(=O)NCC(c2cccs2)N2CCOCC2)n(C)n1 (stereo not drawn)	-7%	22%
Cc1cc(NC(=O)C(C)OC(=O)c2ccc3c(c2)NC(=O)CS3)no1 (stereo not drawn)	-5%[1.06 µM]	-3%
Cc1cc(N2CCN(C(C(=O)O)c3c[nH]c4ccc(Br)cc34)CC2)nc2ccccc12 (stereo not drawn)	-17%	-8%
CCNc1c(NC(=O)c2cccc(Cl)c2)c(=O)oc2ccccc12	2%	-2%
CCCCN(CC)C(=O)C1CCCN(c2ncnc3onc(C)c23)C1 (stereo not drawn)	?	-28%
SMILES	FMDV Renilla	FMDV antiviral
O=C(c1ccco1)N1CCC(C(=O)N2CCN(C(=O)c3ccco3)CC2)CC1	-8%	1%
O=C(CSc1cnc2ccccc2n1)c1ccc2c(c1)OCCO2	0%	13%
Cc1cccc(OCCCC(=O)Nc2ccc3c(C)cc(=O)oc3c2)c1	-5%	-2%
OCCCCCCCCCCCCCCCO	-12%	-6%
O=C1c2c(O)ccc(O)c2C(=O)c2c(NCCNCCO)ccc(NCCNCCO)c21	?	28µM*
CCc1ccc(Nc2c3c(nc4ccccc24)CCC3)cc1	?	25µM*
Cc1ccc(C)c(NCc2ccccn2)c1	14%	16%
COc1ccc(C(=O)/C(=C/c2ccccn2)c2nc3ccccc3o2)cc1	28µM*	-102%
COC(=O)/C(C#N)=C\c1cc(Br)c(O)c(OC)c1	2%	13%
CC(C)c1ccc(C(=O)COC(=O)c2ccc(N3CCOCC3)nc2)cc1	20%	17%
CC(C)(C)c1ccc(NC(=O)c2cccc(CN3CCCC3=O)c2)cc1	28µM*	?
Cn1nc(CC(=O)Nc2cccc(OC(=O)c3ccc(Cl)cc3)c2)c2ccccc2c1=O	-9%	-13%
CN(C)CCNc1oc(-c2ccc(S(=O)(=O)N3CCCC3)cc2)nc1C#N	55%	-8%
COC(=O)c1ccc(CO/N=C/c2ccc(OCc3ccc(Cl)cc3)c(OC)c2)cc1	4%	252%
CCc1ccc(-c2c(C)sc(N)c2C#N)cc1	11%	0%
Nc1nccnc1C(=O)NCc1cccnc1Oc1cccc(F)c1	8%	5%
Cc1ccc(NC(=O)C2CCN(c3nc4ccccc4o3)CC2)c(O)c1	-20%	9%
O=C(NN=C(/C=C/c1ccccc1)/C=C/c1ccccc1)c1cccs1	10%	89%
CCc1c(C)sc2c1CCN(C(=O)Nc1ccccc1C(=O)OC)C2c1ccc(F)cc1 (stereo not drawn)	3%	-14%
CN(C)S(=O)(=O)N1CC=C(c2c[nH]c3ccccc23)CC1	-4%	65%
Cc1ccc(C(=O)Nc2nc(-c3nnn(-c4cccc(Cl)c4C)c3C)ns2)cc1C	5µM*	3.5µM*
Cc1ccc(S(=O)(=O)NCC(=O)OCc2coc(-c3cccs3)n2)cc1C	-13%	13%
CC(=O)OC1CCC2(/C=N/O)[C@H]3CCC4(C)C(C5=CC(=O)OC5)CCC4(O)[C@@H]3CCC2(O)C1 (stereo partly drawn)	1µM*	0.79µM*
COc1ccc(OCC(=O)Nc2ccc3oc(-c4cccc(F)c4)nc3c2)cc1	1%	141%
O=C(Nc1nc(C23CC4CC(CC(C4)C2)C3)cs1)c1ccncc1	8.9µM*	14µM*
SMILES	FMDV Renilla	FMDV antiviral
CN(C)S(=O)(=O)c1ccc(C(=O)OCc2csc(-c3ccccc3)n2)cc1	0%	17%
CCCOc1ccc(C(=O)Nc2ccc(-c3cc4ccccc4oc3=O)c(C)c2)cc1	4.5µM*	7.9µM*
Cc1cccc(COc2ccc(/C=C(\C#N)c3nc4ccccc4[nH]3)cc2)c1	?	0%
COc1cc(NC(=O)N2CC3CCCN3c3ccccc32)cc(OC)c1OC (stereo not drawn)	-3%	1%
COC(=O)Cc1c(C)c2ccc(OCC(=O)C(C)(C)C)c(C)c2oc1=O	28µM*	?
O=c1oc2cc(OCCN3CCN(CCO)CC3)ccc2cc1-c1ccccc1	-10%	145%
Cc1cc(C)cc(Oc2ccc(C#N)c(C#N)c2)c1	21%	0%
COC(=O)C1=C(C)C(C(C)=O)(C(=O)OC)NC(C)=C1c1ccccc1Cl (stereo not drawn)	20%	38%
Cc1cc(C(=O)Nc2c(C)nn(Cc3ccc(F)cc3)c2C)no1	4%	1%
CC(=O)N1CCN(Cc2csc(-c3ccc(C(F)(F)F)cc3)n2)CC1	13µM*	20µM*
O=C(C1CCC(CNS(=O)(=O)c2ccc(Br)s2)CC1)N1CCN(c2ccc(F)cc2)CC1 (stereo not drawn)	6.3µM*	?
CC(C)(C)c1ccc(N=Cc2cccs2)cc1	4%	4%
Cc1nc2cc(NC(C)C(=O)Nc3cc(Cl)ccc3Cl)ccc2o1 (stereo not drawn)	75%	0%
Cc1ccc(Cl)cc1-n1ncc2c(NC3CCCCC3)ncnc21	25µM*!	?
C[C@@H](O[C@H]1OCCN(Cc2n[nH]c(=O)[nH]2)[C@H]1c1ccc(F)cc1)c1cc(C(F)(F)F)cc(C(F)(F)F)c1	32µM*	?
Cc1ccccc1-n1nnnc1SCc1nc(N)c2ccccc2n1	-19%	17%
Clc1ccc(-n2ncc3c(NC4CCCCCCCCCCC4)ncnc32)cc1	-5%	5%
N#C/C(=C\c1ccc([N+](=O)[O-])o1)C(=O)NC1CCCCC1	-5%	0%
COc1ccc(/C=C\c2onc(C)c2S(=O)(=O)N2CCC(C(=O)Nc3ccc(C)c(F)c3)CC2)cc1	-10%	-10%
Cc1cc(N2CCCC2)nc(Nc2ccc(NS(=O)(=O)c3ccc(Br)cc3)cc2)n1	-17%	32µM*
CCOc1ccc(CCNc2ncnc3onc(C)c23)cc1OCC	2.5µM*	3.2µM*

High-throughput results: PubChem BioAssay, National Center for Advancing Translational Sciences (NCATS)
